Source: PubChem
Only a sample is shown.
aSyn UTR act: Activators via SNCA 5'UTR binding, MLPCN | alpha-synuclein 5'UTR reporter, activators screen | activity score, % (tested at 7.5 µM), hits read low | 300,000 tested, 7.1% active; in the data active means activity score below about -60%
* = called active by the depositor.

SMILES | aSyn UTR act
Cc1ccc(NC(=O)Nc2ccc3c(c2)OCO3)c(OC(F)F)c1 | -106.2*
O=C(c1ccco1)n1nc(-c2ccccc2)nc1SCc1ccccc1 | -112.2*
CC(C)NC(=S)N/N=C/c1ccc(N2CCOCC2)cc1 | -87.5*
O=C1c2cccc3c(N4CCCCC4)ccc(c23)C(=O)N1CCO | -119.6*
CCSc1nnc(NC(=O)C2CCCCC2)s1 | -98.1*
O=C(/C=C/c1ccco1)Nc1nc(-c2ccc(F)c(F)c2)cs1 | -99.6*
Cc1ccccc1-c1nnc(CN2CCC(C)CC2)o1 | -76.5*
c1ccc2c(-c3nc(-c4ccncc4)no3)cccc2c1 | -271.7*
OC1CCCN(C(=S)Nc2ccc(SC(F)F)cc2)C1 (stereo unspecified) | -68.3*
O=C(Nc1ccccc1)C1COc2ccccc2O1 (stereo unspecified) | -81.9*
CCN1CCN(Cc2ccc(OCc3ccccc3)c(OC)c2)CC1 | -89.6*
COc1ccc(C(=O)Nc2ccccc2C(=O)Nc2cc(C)ccn2)cc1 | -107.3*
CC(=O)COc1ccc2c3c(c(=O)oc2c1C)CCCCC3 | -120.2*
C/C(=N\NC(=O)c1ccccc1)c1ccc(N2CCCCC2)cc1 | -86.3*
CCOC(=O)c1csc(NC(=O)c2ccccc2)n1 | -157.6*
CCOC(=O)c1sc(Nc2ccccc2Cl)nc1C | -183.8*
COc1cc2cc(-c3ccc(OC)c(OC)c3C)nc(N)c2cc1OC | 95.5
Cc1ccc(C(=O)CN2C(=O)c3ccccc3S2(=O)=O)cc1 | 109.4
COc1ccc2nc(NC(=O)c3ccc([N+](=O)[O-])o3)sc2c1 | -160.7*
CCc1ccc(C(=O)c2cncc(Br)c2)cc1 | -63.0*
COc1ccc(Nc2nnc(SCC3CCCO3)s2)cc1 (stereo unspecified) | -104.7*
Cc1cc(N(C)/N=C/c2ccccc2O)nc(-c2ccccc2O)n1 | -97.2*
Cc1cccc(NC(=O)c2cnn(-c3ccccc3)c2C)c1C | -128.8*
CC(=O)Oc1ccccc1C(=O)Nc1ccccc1 | -92.7*
CCCc1cc(=O)n2c([nH]c3ccccc32)c1C#N | -69.6*
SMILES | aSyn UTR act
O=C(Cc1nc(=O)c2ccccc2s1)Nc1ccccc1 | -105.1*
CCOc1ccccc1-n1c(CN2CCN(C(=O)c3ccco3)CC2)nc2ccccc2c1=O | 110.5
CCCn1c(SCc2nc3ccccc3s2)n[nH]c1=O | -165.3*
CC(c1ccccc1)c1nnc(NC(=O)Nc2ccccc2F)s1 (stereo unspecified) | -95.2*
O=[N+]([O-])c1ccc(-c2ccc(/C=N/c3c(-c4ccco4)nc4ccccn34)o2)cc1 | -75.3*
Fc1ccc(-c2nc3c(Cl)cc(C(F)(F)F)cn3c2Cl)cc1 | -111.5*
Cc1ccc2nc(-c3ccc(SCC(=O)Nc4nnc(C)s4)nc3)[nH]c2c1 | -93.7*
O=C(Nc1ccccc1F)C1COc2ccccc2O1 (stereo unspecified) | -90.8*
Cc1cccc(-n2ccnc2SCC(=O)Nc2nccs2)c1 | -132.4*
COc1ccc(C(=O)CC(=O)c2ccc(OC)cc2)cc1 | -70.8*
COCc1cc(C)nc(SCC(=O)Nc2ccc3c(c2)OCO3)c1C#N | -70.4*
CCN1/C(=C/C=C/c2oc3ccc4ccccc4c3[n+]2CC)Oc2ccc3ccccc3c21 | 92.5
Cc1sc(NC(=O)CCCC(=O)O)c(C(N)=O)c1-c1ccccc1 | 51.8
Cc1cccc(-c2nnc(SCC(=O)N3CCCC3)o2)c1 | -82.8*
COc1cccc(-c2cc(C(=O)N3CCc4ccccc4C3)[nH]n2)c1 | -68.0*
COc1ccc2cc1Oc1ccc(cc1)C[C@H]1c3c(cc4c(c3Oc3cc5c(cc3OC)CCN(C)[C@@H]5C2)OCO4)CCN1C | 109.2
CC(=O)Nc1sc(C)c(C)c1C(=O)OCCOc1ccccc1 | -129.5*
COc1ccc(/C=C2/SC(=O)NC2=O)cc1 | -117.5*
COc1cc(C(=S)N2CCCC2)ccc1OCc1ccc(C)cc1 | -116.3*
O=C(Cn1cnc2c(cnn2-c2ccc(F)cc2)c1=O)NCc1ccco1 | -77.6*
Cc1cc2sc3nc(=O)n(-c4ccccc4)c(=O)n3c2cc1C | -159.7*
CN(Cc1ccccc1)C(=O)C(C(=O)c1ccc(F)cc1)n1cc(Cl)ccc1=O (stereo unspecified) | -67.3*
Cc1ccc(-c2nc(C#N)c(NCCc3ccccn3)o2)cc1 | -151.3*
CC1CC/C(=C\c2ccc3c(c2)OCO3)C(=O)/C1=C/c1ccc2c(c1)OCO2 (stereo unspecified) | -79.8*
CC1=C(CC(=O)c2ccc(Cl)cc2)C(=O)c2ccccc2C1=O | -70.0*
SMILES | aSyn UTR act
COc1ccc(N2C(=O)c3ccccc3NC2c2ccc(OC)c(Cn3cc([N+](=O)[O-])cn3)c2)cc1 (stereo unspecified) | -87.3*
CCCCN(Cc1ccccc1)c1ncnc2nc[nH]c12 | -63.2*
CCCn1nnc(NC(=O)c2ccc3c(c2)OCO3)n1 | -89.8*
COc1ccc(C(=O)CC(=O)c2ccccc2O)cc1 | -218.0*
O=C(Nc1cccc(Cl)c1)c1cnn2cccnc12 | -202.0*
COc1ccccc1OCCCOc1ccc(C)cc1Br | -138.8*
S=C(NN=C1C2CC3CC(C2)CC1C3)Nc1ccccc1 | -70.0*
N#C/C(=C(/O)c1ccc(-c2cccc([N+](=O)[O-])c2)o1)c1nc2ccccc2s1 | -105.4*
Cc1ncsc1C(=O)Nc1nc2c(s1)CC(C)CC2 (stereo unspecified) | -126.1*
CCCCCCC(=O)Nc1ccc(Cl)cn1 | -88.0*
Cc1ccc(NC(=O)Nc2cccs2)c(Cl)c1 | -201.0*
CC(=O)c1ccc(-n2c(C)ccc2-c2ccccc2)cc1 | -108.8*
Cc1ccccc1NC(=O)Cc1nc(CSc2nnc(-c3ccc4c(c3)OCO4)o2)cs1 | -71.6*
COc1ccc(Nc2oc(-c3ccccc3F)nc2C#N)cc1 | -102.5*
COc1cccc(-c2nc(-c3ccccn3)no2)c1OC | -218.7*
CC1CCN(c2ccc(NC(=O)c3ccc(Br)o3)cc2)CC1 | -143.7*
CCOC(=O)c1cnc(Nc2ccccc2)nc1C(F)(F)F | -89.2*
O=C(Nc1ccc2c(c1)oc1ccccc12)c1ccc(Br)o1 | -210.0*
O=C(O)COn1c(-c2ccccc2)nc2ccc([N+](=O)[O-])cc21 | -165.1*
COc1ccc(O)c(/C=N/NC(=O)c2c(C)nnn2-c2nonc2N)c1 | 64.1
CCOC(=O)C(CC)(CC)C(=O)/C=C/c1ccc(Br)cc1 | -92.5*
COc1ccc(NC(=S)NC(=O)/C=C/c2cccs2)cc1 | -72.8*
COc1ccc(Cc2nc3ccc(C(=O)NCc4cc(C)no4)cc3o2)cc1 | -103.8*
Cc1cc(C)c2c(n1)sc1c(=O)n(CC(=O)c3ccccc3)cnc12 | -131.7*
COC(=O)c1cc(C)ccc1OCc1ccc([N+](=O)[O-])cc1 | -79.1*
SMILES | aSyn UTR act
COc1ccc(-c2cc(C(=O)N3CCN(c4ccccn4)CC3)c3ccccc3n2)cc1 | -139.9*
O=C(CSc1nnc(-c2ccccc2O)o1)N1CCOCC1 | -69.4*
COc1ccc(Br)c(C(=O)Nc2nc3ccccc3[nH]2)c1 | -87.1*
CN(C)C(=O)c1cc(C(=O)c2ccc(C(F)(F)F)cc2)c[nH]1 | -151.0*
O=c1c2cc(-c3ccccc3)sc2nc2n1N=C(c1ccccc1)CS2 | -142.1*
O=C(Nc1nc2ccccc2s1)c1ccc([N+](=O)[O-])o1 | -173.0*
COc1ccc(-c2nc(-c3cccnc3)no2)cc1OC | -131.7*
COC(=O)c1ccc(COc2ccc(C)c(C)c2)o1 | -198.4*
N#CC1CC(c2ccccc2)=NN1c1ccccc1[N+](=O)[O-] (stereo unspecified) | -94.9*
Cc1ccc(NC(=O)C2OCCc3ccccc32)cc1 (stereo unspecified) | -132.8*
Cc1cccc(N=CC=C2OC(C)(C)C(C)(C)O2)c1 | -81.3*
Cc1cccc(C)c1OCc1cc(C(=O)N2CC3C[C@@H]4CC2C[C@H](C3)C4)no1 | -117.3*
C/C(=N\Nc1nc2ccccc2s1)c1ccc2c(c1)OCO2 | -175.5*
COc1cccc(N=CC=C2OC(C)(C)C(C)(C)O2)c1 | -98.6*
